Experiment [1] concerns the target Luciferin 4-monooxygenase (Photinus pyralis) (UniProt P08659). The experiment is described as follows: qHTS assay to identify small molecule inhibitors of firefly luciferase (AID 1224835). Note: % is set by controls: 0 for no effect and ±100 for the full control effect; nearly all actives have a fitted effect of over 25% in size. A digest of the protocol:
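Biochemical qHTS: compounds run as interplate titrations against purified firefly enzyme, with D-luciferin and ATP each at its KM concentration. Light output recorded by CCD imaging.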

A short description of experiment [2]: qHTS assay to identify small molecule agonists of the constitutive androstane receptor (CAR) signaling pathway - cell viability counter screen (AID 1224836). Note: nearly all actives have a fitted effect of over 45% in size. Note: potency is the fitted concentration of half-maximal effect. In outline: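 Viability read-out: CellTiter-Fluor fluorescence after 23 h compound exposure at 37 C/5% CO2 in double-stable HepG2-CYP2B6-hCAR cells, with PK11195 present at 0.75 uM final; compounds tested in 15-point titration.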
Background: In qHTS, concentration-response curves come from the screen itself.

Experiment [3] concerns the target Nuclear receptor subfamily 1 group I member 3 (Homo sapiens) (UniProt Q14994). The experiment is described as follows: qHTS assay to identify small molecule antagonists of the constitutive androstane receptor (CAR) signaling pathway (AID 1224838). Note: nearly all actives have a fitted effect of over 40% in size. Note: potency is the fitted concentration of half-maximal effect. In outline: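 Compounds were titrated across 15 concentrations onto HepG2 cells double-stably expressing hCAR and a CYP2B6-2.2kb reporter, together with 50 nM CITCO (final). After 24 h at 37 C, luciferase activity was measured by luminescence.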

For experiment [4] the target is unchanged. The experiment can be described thus: qHTS assay to identify small molecule agonists of the constitutive androstane receptor (CAR) signaling pathway (AID 1224839). Note: % is set by controls: 0 for no effect and ±100 for the full control effect; nearly all actives have a fitted effect of over 15% in size. A digest of the protocol: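 Luminescence read-out (ONE-Glo, 30 min, room temperature) from double-stable HepG2-CYP2B6-hCAR cells exposed 24 h to 15-point compound series in presence of 0.75 uM PK11195 final.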

The nature of experiment [5]: qHTS assay to identify small molecule antagonists of the estrogen related receptor signaling pathway with the pleiotropic PPARgamma coactivator (PGC) from Tox21 10K library - cell viability counter screen (AID 1224840; active = well fitted cell-killing curve with a large enough effect in the repeat runs, not every such curve was filed as active; note: nearly all actives have a fitted effect of over 40% in size; note: potency is the fitted concentration of half-maximal effect). A digest of the protocol: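 Step one, plate 2,000 PGC/ERR cells per well; step two, incubate 6 h at 37 C/5% CO2; step three, pin-transfer compounds; step four, incubate 17.5 h; step five, add CellTiter-Fluor and read fluorescence after 30 min.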

Experiment [6] has as its target Thyrotropin receptor (Homo sapiens) (UniProt P16473). The experiment is described as follows: qHTS assay to identify small molecule agonists of the thyroid stimulating hormone receptor (TSHR) signaling pathway (AID 1224843; calls by dose curve; note: nearly all actives have a fitted effect of over 45% in size; note: potency is the fitted concentration of half-maximal effect; for activation: % is set by controls: 0 for no effect and ±100 for the full control effect). A digest of the protocol:
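TSHR-HEK293 cells in agonist mode, 30 min room-temperature step, then cAMP measured by competitive HTRF (cAMP-d2 with anti-cAMP cryptate) after 1 h at room temperature. Tested at 15 concentrations in triplicate.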

The nature of experiment [7]: qHTS assay to identify small molecule agonists of the hypoxia (HIF-1) signaling pathway - cell viability counter screen (AID 1224844; calls by dose curve; note: nearly all actives have a fitted effect of over 50% in size; note: potency is the fitted concentration of half-maximal effect). A digest of the protocol: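 Tox21 10K compounds were added to HRE-bla ME-180 cells (0.5% dialyzed FBS) and incubated 17 hrs at 37C; ATP-based CellTiter-Glo luminescence then reported cell viability in the same wells.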
A short description of experiment [8]: qHTS assay to identify small molecule agonists of H2AX (AID 1224845; active = well fitted activation curve with a large enough effect in the signal ratio in the repeat runs, not every such curve was filed as active; the % refers to the signal ratio; note: % is set by controls: 0 for no effect and ±100 for the full control effect). In outline: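 Wild-type CHO-K1 cells, plated overnight, exposed 3hr at 37C to 15 concentrations (0.76% DMSO final). Lysed, then HTRF anti-pH2AX (S139) cryptate and anti-H2AX-d2 antibodies, 24 hr room temperature; 665/620 nm emission read.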
Experiment [9] in a line: qHTS assay to identify small molecule agonists of H2AX - cell viability counter screen (AID 1224847; calls by dose curve; note: nearly all actives have a fitted effect of over 30% in size; note: potency is the fitted concentration of half-maximal effect). In outline:
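CHO-K1 wt, 1000 cells/well, o/n 37C; cpds 15 conc, 3 h 37C, 0.76% DMSO; CellTiter-Glo, 30 min RT, luminescence.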

Experiment [10] in a line: qHTS assay to identify small molecule antagonists of the estrogen related receptor (ERR) signaling pathway from Tox21 library (AID 1224848). Note: nearly all actives have a fitted effect of over 50% in size. Note: potency is the fitted concentration of half-maximal effect. In outline:
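ERR reporter cell line (from NTP) seeded 2,000 cells/well, rested 6 h at 37 C/5% CO2, then pin-dosed with compounds in DMSO. After 18 h at 37 C, ONE-Glo added; luminescence read after 30 min at room temperature.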

Experiment [11] can be described thus: qHTS assay to identify small molecule agonists of the estrogen related receptor (ERR) signaling pathway from Tox21 library (AID 1224849; calls by dose curve; note: % is set by controls: 0 for no effect and ±100 for the full control effect; nearly all actives have a fitted effect of over 15% in size). To be noted: ERR reporter cell line, ONE-Glo luciferase, 18 h. A digest of the protocol:
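Agonist signal is luciferase luminescence from an ERR reporter cell line treated 18 h at 37 C with DMSO-dissolved compounds, read 30 min after ONE-Glo addition at room temperature.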

The nature of experiment [12]: qHTS RealTime-Glo MT Cell Viability Assay in HepG2 cells - 24 hour (AID 1224867). Note: nearly all actives have a fitted effect of over 50% in size. Note: potency is the fitted concentration of half-maximal effect. In outline: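 Real-time, nonlytic viability: 600 HepG2 cells/well mixed with NanoLuc enzyme plus prosubstrate; 5 h settle, compound (DMSO) added by pintool; luminescence monitored over 40 h at 37 C.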
Experiment [13] can be described thus: qHTS RealTime-Glo MT Cell Viability Assay in HEK293 cells - 32 hour (AID 1224868). Note: nearly all actives have a fitted effect of over 50% in size. Note: potency is the fitted concentration of half-maximal effect. In outline: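 Cells + reagent dispensed (600 cells/well, HEK293) → 5 h at 37 C/5% CO2 → 23 nL compound in DMSO pinned → 40 h at 37 C → luminescence read at 0, 8, 16, 24, 32, 40 h.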
Experiment [14] can be described thus: A CellTox Green Cytotoxicity Assay to monitor cytotoxicity in HEK293 cells - 0 hour (AID 1224869). A digest of the protocol: (§1)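 Cytotoxicity was tracked continuously in HEK293 cells by a DNA-binding dye excluded from viable cells. Compounds were transferred in DMSO 5 h after seeding; fluorescence was recorded at intervals up to 40 h.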
The nature of experiment [15]: qHTS RealTime-Glo MT Cell Viability Assay in HepG2 cells - 40 hour (AID 1224870). Note: nearly all actives have a fitted effect of over 50% in size. Note: potency is the fitted concentration of half-maximal effect. In outline: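 HepG2 cells (600/well) mixed with RealTime-Glo MT reagent, settled 5 h at 37 C/5% CO2 before compound addition. Nonlytic NanoLuc luminescence from viable-cell prosubstrate reduction read repeatedly during 40 h treatment at 37 C.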
Experiment [16] is described as follows: A CellTox Green Cytotoxicity Assay to monitor cytotoxicity in HEK293 cells - 40 hour (AID 1224871). Note: nearly all actives have a fitted effect of over 45% in size. Note: potency is the fitted concentration of half-maximal effect. A digest of the protocol: as §1
Experiment [17] is described as follows: qHTS assay to identify small molecule antagonists of the constitutive androstane receptor (CAR) signaling pathway - cell viability counter screen (AID 1224837). Note: potency is the fitted concentration of half-maximal effect; nearly all actives have a fitted effect of over 45% in size. A digest of the protocol: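 Multiplexed cytotoxicity read-out for the CAR antagonist screen: double-stable HepG2-CYP2B6-hCAR cells co-treated with 50 nM CITCO (final) and compound over 15 concentrations, incubated 23 hr, then assessed by CellTiter-Fluor fluorescence.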

Experiment [18] in a line: qHTS assay to identify small molecule agonists of the estrogen related receptor signaling pathway with the pleiotropic PPARgamma coactivator (PGC) from Tox21 10K library (AID 1224842). Note: % is set by controls: 0 for no effect and ±100 for the full control effect; nearly all actives have a fitted effect of over 15% in size. In outline: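 PGC/ERR reporter cell line, 2,000 cells per well, incubated 6 h at 37 C before 23 nL compound in DMSO was added. After 18 h at 37 C, One-Glo luminescence read following 30 min at room temperature.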

Experiment [19] can be described thus: qHTS assay to identify small molecule antagonists of the estrogen related receptor signaling pathway with the pleiotropic PPARgamma coactivator (PGC) from Tox21 10K library (AID 1224841; call rule not given here; note: potency is the fitted concentration of half-maximal effect). A digest of the protocol:
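Antagonism in this quantitative HTS is taken from loss of luciferase signal in PGC/ERR cells. Cells (2,000/well) are treated with compounds in DMSO after a 6 h settling period and read by One-Glo luminescence after 18 h.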

A short description of experiment [20]: qHTS assay to identify small molecule agonists of the hypoxia (HIF-1) signaling pathway (AID 1224846; active = well fitted activation curve with a large enough effect in the signal ratio in the repeat runs, not every such curve was filed as active; the % refers to the signal ratio; note: % is set by controls: 0 for no effect and ±100 for the full control effect). A digest of the protocol:
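Steps: seed ME-180 HRE-bla cells (2,000/well, 0.5% dialyzed FBS); incubate 5 hrs at 37C; pin-transfer compounds or DMSO; incubate 17 hrs; add LiveBLAzer B/G substrate CCF4-AM; measure reporter activation by FRET.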

Where [21] appears, read: at 92.4 µM (top of the series) unless noted.

Values joined by “and” are separate entries in the source; they are usually repeats but may differ in a detail not shown here. Identical values can stand only once. Unmarked numbers belong to inactive results. Results filed as inconclusive are left out. Some compounds were tested as several samples or in several runs, with calls that do not always agree. Active and inactive are the calls of the source. Unless noted, calls come from the whole dose curve; as a rule, active = well fitted curve in the direction sought with a large enough effect in the repeat runs; inconclusive = weak or mixed curves; inactive = no such curve, though single readings can be large; an effect the other way counts as inactive or inconclusive.

These results are taken from PubChem BioAssay (Tox21).

Chain of Nuclear receptor subfamily 1 group I member 3 (Homo sapiens) (Q14994 whole entry, looked up): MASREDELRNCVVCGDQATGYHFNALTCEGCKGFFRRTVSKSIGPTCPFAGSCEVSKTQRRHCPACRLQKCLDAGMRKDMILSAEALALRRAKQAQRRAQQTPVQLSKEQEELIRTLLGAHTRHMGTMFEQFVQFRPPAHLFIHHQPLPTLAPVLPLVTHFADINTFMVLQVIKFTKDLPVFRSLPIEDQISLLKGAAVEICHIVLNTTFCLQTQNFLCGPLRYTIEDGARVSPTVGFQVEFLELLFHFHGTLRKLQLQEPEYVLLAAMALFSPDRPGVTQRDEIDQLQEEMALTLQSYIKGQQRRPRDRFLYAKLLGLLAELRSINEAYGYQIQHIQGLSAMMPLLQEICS
Chain of Luciferin 4-monooxygenase (Photinus pyralis) (P08659 whole entry, looked up): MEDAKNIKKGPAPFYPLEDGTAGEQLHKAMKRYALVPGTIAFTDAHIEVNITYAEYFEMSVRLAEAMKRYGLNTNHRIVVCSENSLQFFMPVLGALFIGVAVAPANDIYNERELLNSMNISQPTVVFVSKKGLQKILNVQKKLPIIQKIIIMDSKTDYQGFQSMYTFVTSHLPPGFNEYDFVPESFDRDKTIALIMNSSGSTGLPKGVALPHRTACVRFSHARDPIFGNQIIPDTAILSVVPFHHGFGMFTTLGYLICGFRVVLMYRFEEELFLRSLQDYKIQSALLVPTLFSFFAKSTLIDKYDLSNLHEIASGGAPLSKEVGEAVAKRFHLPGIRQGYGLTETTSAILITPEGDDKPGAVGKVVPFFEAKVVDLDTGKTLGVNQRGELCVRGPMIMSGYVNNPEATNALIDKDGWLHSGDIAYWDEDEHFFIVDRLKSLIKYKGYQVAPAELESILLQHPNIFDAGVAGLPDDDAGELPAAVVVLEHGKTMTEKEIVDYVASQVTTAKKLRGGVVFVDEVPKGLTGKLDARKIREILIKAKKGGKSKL
Chain of Thyrotropin receptor (Homo sapiens) (P16473 whole entry, looked up): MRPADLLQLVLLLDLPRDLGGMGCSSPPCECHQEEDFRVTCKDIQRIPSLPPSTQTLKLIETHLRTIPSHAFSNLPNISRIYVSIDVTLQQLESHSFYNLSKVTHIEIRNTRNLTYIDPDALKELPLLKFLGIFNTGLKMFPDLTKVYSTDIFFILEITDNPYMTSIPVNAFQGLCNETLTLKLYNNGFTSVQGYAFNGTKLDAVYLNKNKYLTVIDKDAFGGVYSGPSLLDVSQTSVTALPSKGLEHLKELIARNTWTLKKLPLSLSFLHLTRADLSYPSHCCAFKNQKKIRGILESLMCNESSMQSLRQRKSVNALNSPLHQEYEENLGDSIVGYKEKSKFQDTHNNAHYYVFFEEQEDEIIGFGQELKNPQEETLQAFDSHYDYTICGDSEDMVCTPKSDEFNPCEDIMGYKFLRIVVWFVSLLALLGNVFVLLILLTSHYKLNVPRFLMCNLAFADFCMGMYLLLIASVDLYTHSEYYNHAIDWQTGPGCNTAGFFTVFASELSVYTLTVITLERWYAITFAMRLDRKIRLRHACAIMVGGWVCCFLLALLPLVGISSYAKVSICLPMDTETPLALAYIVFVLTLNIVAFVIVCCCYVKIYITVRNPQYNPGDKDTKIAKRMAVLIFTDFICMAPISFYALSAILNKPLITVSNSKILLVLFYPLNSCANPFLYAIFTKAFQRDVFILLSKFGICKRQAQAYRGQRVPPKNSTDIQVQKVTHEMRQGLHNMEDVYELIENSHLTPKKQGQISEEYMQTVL

`C=C[C@](C)(O)CC[C@@H]1[C@@]2(C)CCCC(C)(C)[C@@H]2CC[C@@]1(C)O`: the Potency result in [1], in experiment [3], in experiment [4], in experiment [8] and in experiment [14] was “inactive” each time. Besides, the Potency in [2] is 61.1 µM (active); in experiment [5], 61.1 µM (active); in experiment [6], 19.3 µM (active); in experiment [7] it was 49 µM (active); in [9] it was 113 µM (active); in experiment [10], 27.3 µM (active). Also, the Potency is 49 µM (active) in experiment [12], 21.9 µM (active) in [13], 54.9 µM (active) in [15] and 43.6 µM (active) in [16]. Moreover, the activity change, positive = activation in [11] (setting [21]) is -46.9%.
As for `CCCOc1sc(C(=O)N2CCC(c3cc(CN)ccc3F)CC2)c(C)c1Br`, the Potency result in [1], in experiment [4], in experiment [18] and in experiment [14] was “inactive” each time. Further, the Potency in experiment [17] was 62.8 µM (active); in experiment [5], 56 µM (active); in experiment [7] it was 28.3 µM (active); in experiment [9], 46.3 µM (active); in experiment [10] it was 49.9 µM (active); in [12] it was 22.5 µM (active). Further, the Potency was 22.5 µM (active) in experiment [13], 28.3 µM (active) in experiment [15] and 31.8 µM (active) in [16]. Further, the activity change, positive = activation in experiment [11] (setting [21]) is -71.6%.
Take `Cc1cc2c(C(C)C)c(O)c(O)c(C=O)c2c(O)c1-c1c(C)cc2c(C(C)C)c(O)c(O)c(C=O)c2c1O`: the Potency entry in experiment [1], in [4], in experiment [18] and in experiment [6] was “inactive” each time. In addition, the Potency in experiment [5] is 26.6 µM (active); in experiment [19], 11.9 µM (active); in experiment [10], 7.5 µM (active); in [12] it was 21.3 µM (active); in [13], 12 µM (active); in experiment [15], 26.8 µM (active). Besides, the Potency in experiment [16] is 19 µM (active). Further, the activity change, positive = activation in experiment [11] (setting [21]) is -47.3% [at 42.5 µM].
Consider `C=CC(=C)CCC=C(C)C`, for which the Potency entry in experiment [1], in experiment [2], in experiment [4], in experiment [5], in experiment [7] and in experiment [12] was “inactive” throughout. Besides, the Potency result in experiment [13], in experiment [14], in [15] and in [16] was “inactive” in each case. In addition, the Potency in experiment [3] is 61.1 µM (active). In addition, the outcome in experiment [20] was inactive.
Consider `CCOC(=O)C1=C(C)NC(C)=C(C(=O)OCC)C1c1ccccc1/C=C/C(=O)OC(C)(C)C`, for which the Potency result in [1], in experiment [2], in [3], in experiment [18], in [6] and in experiment [8] was “inactive” each time. Besides, the Potency entry in experiment [14] and in [16] was “inactive” throughout. The Potency in experiment [10] was 13.3 µM (active). In experiment [11] (setting [21]), the activity change, positive = activation was -56.8% [at 42.5 µM].
In the case of `O=C1c2c(O)ccc(O)c2C(=O)c2c(NCCNCCO)ccc(NCCNCCO)c21`, the Potency in experiment [2] was 3.76 µM (active); in experiment [17], 4.22 µM (active); in experiment [10] it was 0.75 µM (active); in experiment [12] it was 9.52 µM (active); in [13] it was 0.0239 µM (active); in experiment [15], 7.56 µM (active). Moreover, the Potency entry in experiment [19], in [14] and in [16] was “inactive” in each case. Besides, the activity change, positive = activation in experiment [11] (setting [21]) is -59.3% [at 42.5 µM].
In the case of `C[C@H]1O[C@@H](O[C@H]2[C@@H](O)C[C@H](O[C@H]3[C@@H](O)C[C@H](O[C@H]4CC[C@@]5(C)[C@H](CC[C@@H]6[C@@H]5C[C@@H](O)[C@]5(C)[C@@H](C7=CC(=O)OC7)CC[C@]65O)C4)O[C@@H]3C)O[C@@H]2C)C[C@H](O)[C@@H]1O`, the Potency is 154 nM (active) and 107 nM (active) in [19]; 123 nM (active) and 153 nM (active) in experiment [7]; 61.7 nM (active) and 54.3 nM (active) in [13]. The Potency result in [18], in experiment [8], in experiment [9], in experiment [10], in experiment [12] and in experiment [14] was “inactive” in each case. Moreover, the Potency entry in [15] and in experiment [16] was “inactive” in each case. In addition, the values for the activity change, positive = activation in [11] (at 42.5 µM (top of the series)) and in experiment [11] (at 92.4 µM (top of the series)) were -72.5% (active) and -71.3%, respectively.
